The source of these data is publication PMC7862700, “An all-to-all approach to the identification of sequence-specific readers for epigenetic DNA modifications on cytosine”.

Common to all, as to experiment: DAPPL (digital affinity profiling via proximity ligation, sequencing); 10 mM Tris-HCl pH 7.5, 50 mM NaCl, 1 mM DTT, 4% glycerol, room temperature, 30 min; GST-TFs on glutathione beads, 16-mer random dsDNA library, 0.1% formaldehyde crosslink after washing; high values mean tight binding
For one experiment, the target named is T1, FLI1 (Homo sapiens, UniProt Q01543 1-452).
T1 sequence: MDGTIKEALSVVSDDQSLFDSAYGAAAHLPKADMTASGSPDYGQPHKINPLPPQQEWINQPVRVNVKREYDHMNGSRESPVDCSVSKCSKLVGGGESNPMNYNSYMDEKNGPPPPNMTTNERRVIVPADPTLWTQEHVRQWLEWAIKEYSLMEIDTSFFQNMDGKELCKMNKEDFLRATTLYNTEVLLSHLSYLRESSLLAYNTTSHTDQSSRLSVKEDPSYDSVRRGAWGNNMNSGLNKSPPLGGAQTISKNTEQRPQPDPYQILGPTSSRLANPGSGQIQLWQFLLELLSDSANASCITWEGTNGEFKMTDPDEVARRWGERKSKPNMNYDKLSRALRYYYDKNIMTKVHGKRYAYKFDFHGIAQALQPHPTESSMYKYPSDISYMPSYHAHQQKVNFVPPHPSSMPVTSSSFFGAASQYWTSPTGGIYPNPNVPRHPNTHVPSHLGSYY
Particulars: protein: recombinant; tags: N-terminal GST; dsDNA, one strand shown. The method in brief:
(§1)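 Binding signal is given per hexamer as its read frequency for a factor divided by its frequency in the tag-only sample. GST-fused human transcription factors were expressed in yeast, captured on glutathione beads, barcoded with DNA and pooled with that sample, then incubated with 200 nmole of a 16-mer random double-stranded DNA library in Tris/NaCl/DTT/glycerol buffer for 30 min at room temperature. The pools were then washed, crosslinked, proximity-ligated, amplified by PCR and sequenced on an Illumina NextSeq500.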

The target in another experiment is T2, ELK1 (Homo sapiens, UniProt P19419 1-428).
T2 sequence: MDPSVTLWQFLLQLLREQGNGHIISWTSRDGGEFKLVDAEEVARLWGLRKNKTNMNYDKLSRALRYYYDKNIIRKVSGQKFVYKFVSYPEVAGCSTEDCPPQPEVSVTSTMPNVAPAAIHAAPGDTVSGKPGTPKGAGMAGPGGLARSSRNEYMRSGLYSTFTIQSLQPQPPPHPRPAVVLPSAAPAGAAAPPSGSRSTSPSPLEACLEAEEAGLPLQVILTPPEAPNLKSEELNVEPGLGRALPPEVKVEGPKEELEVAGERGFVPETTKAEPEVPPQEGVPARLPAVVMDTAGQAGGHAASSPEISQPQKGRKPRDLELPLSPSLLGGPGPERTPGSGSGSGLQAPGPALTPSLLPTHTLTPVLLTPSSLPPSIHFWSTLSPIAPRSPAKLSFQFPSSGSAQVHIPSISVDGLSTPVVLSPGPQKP
Particulars: protein: recombinant; tags: N-terminal GST; dsDNA, one strand shown. In outline: as §1

Another experiment deals with T3, GABPA (Homo sapiens, UniProt Q06546 1-454).
T3 sequence: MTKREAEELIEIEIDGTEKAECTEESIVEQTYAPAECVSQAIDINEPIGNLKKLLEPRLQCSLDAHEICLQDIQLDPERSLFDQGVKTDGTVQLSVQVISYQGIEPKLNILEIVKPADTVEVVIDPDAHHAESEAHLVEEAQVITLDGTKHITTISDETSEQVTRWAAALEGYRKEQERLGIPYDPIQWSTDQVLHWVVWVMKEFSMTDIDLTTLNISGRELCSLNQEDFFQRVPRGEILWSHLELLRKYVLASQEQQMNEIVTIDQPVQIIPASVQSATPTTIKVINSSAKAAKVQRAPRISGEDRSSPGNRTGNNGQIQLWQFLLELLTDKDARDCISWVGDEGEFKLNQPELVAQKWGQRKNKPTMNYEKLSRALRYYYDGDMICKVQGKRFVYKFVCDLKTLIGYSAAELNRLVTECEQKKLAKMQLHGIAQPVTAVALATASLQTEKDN
The conditions noted are these: protein: recombinant; tags: N-terminal GST; dsDNA, one strand shown. The method in brief: as §1

In another experiment the target is T4, ERG (Homo sapiens, UniProt P11308 1-479).
T4 sequence: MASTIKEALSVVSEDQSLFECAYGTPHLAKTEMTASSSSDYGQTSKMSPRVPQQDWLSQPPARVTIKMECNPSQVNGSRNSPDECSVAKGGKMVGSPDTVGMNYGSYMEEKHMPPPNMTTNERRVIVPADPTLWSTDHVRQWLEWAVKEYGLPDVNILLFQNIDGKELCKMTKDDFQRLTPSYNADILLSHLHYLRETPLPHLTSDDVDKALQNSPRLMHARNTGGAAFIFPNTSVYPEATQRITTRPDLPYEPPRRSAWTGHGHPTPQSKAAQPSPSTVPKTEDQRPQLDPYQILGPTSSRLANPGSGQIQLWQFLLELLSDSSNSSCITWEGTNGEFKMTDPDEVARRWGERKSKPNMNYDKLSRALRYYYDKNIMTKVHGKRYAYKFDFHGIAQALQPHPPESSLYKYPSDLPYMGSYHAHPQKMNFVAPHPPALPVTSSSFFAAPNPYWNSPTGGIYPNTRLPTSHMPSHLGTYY
The conditions noted are these: protein: recombinant; tags: N-terminal GST; dsDNA, one strand shown. The method in brief:
as §1

A further experiment deals with ELF1 (Homo sapiens, UniProt P32519 1-619). Particulars: protein: recombinant; tags: N-terminal GST; dsDNA, one strand shown. In outline:
as §1

A further experiment addresses T5, EHF (Homo sapiens, UniProt Q9NZC4 1-300).
T5 sequence: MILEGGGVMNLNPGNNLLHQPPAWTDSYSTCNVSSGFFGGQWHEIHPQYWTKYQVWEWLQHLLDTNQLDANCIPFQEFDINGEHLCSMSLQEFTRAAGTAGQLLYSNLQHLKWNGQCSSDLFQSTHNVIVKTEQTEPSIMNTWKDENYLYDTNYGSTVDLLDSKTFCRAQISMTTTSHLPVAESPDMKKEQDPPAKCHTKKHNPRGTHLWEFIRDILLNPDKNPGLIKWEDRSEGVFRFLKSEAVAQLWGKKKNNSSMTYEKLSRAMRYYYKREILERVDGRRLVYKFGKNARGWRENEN
Particulars: protein: recombinant; tags: N-terminal GST; dsDNA, one strand shown. The method in brief: as §1

A further experiment has as its target SPI1 (Homo sapiens, UniProt P17947 1-270). Particulars: protein: recombinant; tags: N-terminal GST; dsDNA, one strand shown. In outline:
as §1

For the next experiment, the target named is SPIB (Homo sapiens, UniProt Q01892 1-262). The conditions noted are these: protein: recombinant; tags: N-terminal GST; dsDNA, one strand shown. The method in brief: as §1
A further experiment deals with T6, ELK3 (Homo sapiens, UniProt P41970 1-407).
T6 sequence: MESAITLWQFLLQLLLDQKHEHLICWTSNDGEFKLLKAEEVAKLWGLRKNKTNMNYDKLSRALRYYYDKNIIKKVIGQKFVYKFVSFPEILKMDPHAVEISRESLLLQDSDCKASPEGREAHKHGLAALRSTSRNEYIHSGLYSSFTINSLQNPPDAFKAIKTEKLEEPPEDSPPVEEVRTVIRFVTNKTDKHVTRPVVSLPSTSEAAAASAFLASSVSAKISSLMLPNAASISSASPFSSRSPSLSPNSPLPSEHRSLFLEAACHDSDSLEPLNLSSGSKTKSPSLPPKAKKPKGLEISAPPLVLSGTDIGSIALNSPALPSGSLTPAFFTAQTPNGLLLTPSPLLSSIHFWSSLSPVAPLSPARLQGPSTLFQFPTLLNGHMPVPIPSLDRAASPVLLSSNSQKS
The conditions noted are these: protein: recombinant; tags: N-terminal GST; dsDNA, one strand shown. The method in brief:
as §1

The target of a further experiment is T7, FEV (Homo sapiens, UniProt Q99581 1-238).
T7 sequence: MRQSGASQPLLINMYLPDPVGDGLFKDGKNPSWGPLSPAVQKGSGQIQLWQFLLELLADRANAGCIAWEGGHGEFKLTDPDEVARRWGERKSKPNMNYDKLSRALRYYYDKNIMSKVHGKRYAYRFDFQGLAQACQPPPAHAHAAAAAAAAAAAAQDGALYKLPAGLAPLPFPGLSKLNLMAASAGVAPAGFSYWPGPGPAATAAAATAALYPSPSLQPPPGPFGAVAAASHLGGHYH
The conditions noted are these: protein: recombinant; tags: N-terminal GST; dsDNA, one strand shown. In outline: as §1

For the next experiment, the target named is ETV5 (Homo sapiens, UniProt P41161 1-510). The conditions noted are these: protein: recombinant; tags: N-terminal GST; dsDNA, one strand shown. In outline: as §1
For a further experiment, the target named is HSF1 (Homo sapiens, UniProt Q00613 1-529). Particulars: protein: recombinant; tags: N-terminal GST; chain copies: 3; dsDNA, one strand shown. In outline:
as §1

The next experiment concerns the target T8, SPIC (Homo sapiens, UniProt Q8N5J4 1-248).
T8 sequence: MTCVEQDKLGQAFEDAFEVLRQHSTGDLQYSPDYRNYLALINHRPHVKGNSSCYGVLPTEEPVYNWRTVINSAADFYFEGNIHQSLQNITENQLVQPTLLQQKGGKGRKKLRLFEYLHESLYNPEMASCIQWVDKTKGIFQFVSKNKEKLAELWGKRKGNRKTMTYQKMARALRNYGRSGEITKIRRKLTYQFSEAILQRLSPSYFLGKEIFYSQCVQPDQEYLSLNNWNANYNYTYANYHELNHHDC
Particulars: protein: recombinant; tags: N-terminal GST; dsDNA, one strand shown. In outline: as §1

A further experiment addresses ELF4 (Homo sapiens, UniProt Q99607 1-663). Particulars: protein: recombinant; tags: N-terminal GST; dsDNA, one strand shown. In outline: as §1
The next experiment addresses T9, ELK4 (Homo sapiens, UniProt P28324-2 1-405).
T9 sequence: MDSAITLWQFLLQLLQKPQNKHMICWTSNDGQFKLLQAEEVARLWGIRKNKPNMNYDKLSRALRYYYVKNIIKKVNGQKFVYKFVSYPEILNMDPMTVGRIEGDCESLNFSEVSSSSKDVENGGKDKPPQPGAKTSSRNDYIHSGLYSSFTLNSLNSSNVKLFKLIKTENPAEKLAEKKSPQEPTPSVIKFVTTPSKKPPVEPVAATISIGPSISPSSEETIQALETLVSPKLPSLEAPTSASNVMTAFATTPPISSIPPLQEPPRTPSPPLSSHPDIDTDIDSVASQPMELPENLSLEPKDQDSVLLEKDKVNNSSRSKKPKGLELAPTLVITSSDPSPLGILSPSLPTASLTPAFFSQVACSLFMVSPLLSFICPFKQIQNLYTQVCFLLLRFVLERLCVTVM
The conditions noted are these: protein: recombinant; tags: N-terminal GST; dsDNA, one strand shown. In outline: as §1

The target in another experiment is T10, ETV2 (Homo sapiens, UniProt O00321 1-342).
T10 sequence: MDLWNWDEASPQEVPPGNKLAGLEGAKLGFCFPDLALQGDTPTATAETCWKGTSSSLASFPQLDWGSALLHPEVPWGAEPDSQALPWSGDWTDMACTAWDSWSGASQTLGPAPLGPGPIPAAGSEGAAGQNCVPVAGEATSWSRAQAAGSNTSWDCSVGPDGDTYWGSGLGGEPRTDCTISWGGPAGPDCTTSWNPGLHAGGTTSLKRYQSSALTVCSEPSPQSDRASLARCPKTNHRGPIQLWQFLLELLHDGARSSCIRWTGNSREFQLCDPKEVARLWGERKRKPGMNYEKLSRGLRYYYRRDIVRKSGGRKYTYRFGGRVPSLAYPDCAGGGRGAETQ
The conditions noted are these: protein: recombinant; tags: N-terminal GST; dsDNA, one strand shown. In outline:
as §1

Another experiment has as its target T11, ELF3 (Homo sapiens, UniProt P78545 1-371).
T11 sequence: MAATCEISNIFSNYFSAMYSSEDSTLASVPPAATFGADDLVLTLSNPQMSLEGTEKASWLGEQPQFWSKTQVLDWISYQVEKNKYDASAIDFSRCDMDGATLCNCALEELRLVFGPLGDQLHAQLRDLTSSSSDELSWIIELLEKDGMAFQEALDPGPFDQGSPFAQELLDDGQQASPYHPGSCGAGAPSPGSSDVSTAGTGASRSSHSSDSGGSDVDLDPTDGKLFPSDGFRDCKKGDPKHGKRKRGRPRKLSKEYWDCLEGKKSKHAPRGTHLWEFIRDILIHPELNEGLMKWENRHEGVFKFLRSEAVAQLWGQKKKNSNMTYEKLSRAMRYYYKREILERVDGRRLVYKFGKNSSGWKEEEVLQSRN
Particulars: protein: recombinant; tags: N-terminal GST; dsDNA, one strand shown. In outline:
as §1

A further experiment has as its target CRX (Homo sapiens, UniProt O43186 1-299). Particulars: protein: recombinant; tags: N-terminal GST; dsDNA, one strand shown. In outline: as §1
The next experiment deals with ETV1 (Homo sapiens, UniProt P50549 1-477). Particulars: protein: recombinant; tags: N-terminal GST; dsDNA, one strand shown. In outline: as §1
ETV1, sequence (P50549 whole entry): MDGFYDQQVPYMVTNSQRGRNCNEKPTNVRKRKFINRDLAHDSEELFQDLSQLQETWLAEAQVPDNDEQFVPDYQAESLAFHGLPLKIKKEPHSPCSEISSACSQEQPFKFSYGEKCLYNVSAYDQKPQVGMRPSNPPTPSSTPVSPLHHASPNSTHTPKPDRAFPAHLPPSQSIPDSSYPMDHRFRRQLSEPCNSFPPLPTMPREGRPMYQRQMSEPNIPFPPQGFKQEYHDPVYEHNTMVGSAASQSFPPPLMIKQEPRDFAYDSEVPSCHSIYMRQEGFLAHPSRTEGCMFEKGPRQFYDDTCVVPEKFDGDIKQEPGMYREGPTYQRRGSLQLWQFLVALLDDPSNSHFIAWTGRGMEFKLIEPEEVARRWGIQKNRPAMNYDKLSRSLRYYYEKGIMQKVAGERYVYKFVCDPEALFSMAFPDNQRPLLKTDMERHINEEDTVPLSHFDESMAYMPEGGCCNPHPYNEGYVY

ELF4, sequence (Q99607 whole entry): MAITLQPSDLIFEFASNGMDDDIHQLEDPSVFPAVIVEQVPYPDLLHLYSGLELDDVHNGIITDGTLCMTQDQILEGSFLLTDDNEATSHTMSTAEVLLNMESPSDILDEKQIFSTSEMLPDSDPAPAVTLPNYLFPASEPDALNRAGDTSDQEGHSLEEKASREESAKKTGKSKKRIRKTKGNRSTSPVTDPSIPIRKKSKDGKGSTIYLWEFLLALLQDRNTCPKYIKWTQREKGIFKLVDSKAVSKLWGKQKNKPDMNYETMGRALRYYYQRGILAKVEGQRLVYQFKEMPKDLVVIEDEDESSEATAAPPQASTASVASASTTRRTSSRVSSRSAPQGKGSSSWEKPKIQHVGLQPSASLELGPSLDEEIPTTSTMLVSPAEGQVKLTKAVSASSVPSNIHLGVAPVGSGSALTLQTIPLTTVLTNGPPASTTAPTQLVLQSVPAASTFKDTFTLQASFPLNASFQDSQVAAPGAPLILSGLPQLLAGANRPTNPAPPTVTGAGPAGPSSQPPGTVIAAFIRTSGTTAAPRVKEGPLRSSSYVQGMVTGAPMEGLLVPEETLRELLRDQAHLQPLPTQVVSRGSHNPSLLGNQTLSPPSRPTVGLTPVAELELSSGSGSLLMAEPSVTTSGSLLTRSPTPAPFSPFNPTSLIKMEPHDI
ELF1, sequence (P32519 whole entry): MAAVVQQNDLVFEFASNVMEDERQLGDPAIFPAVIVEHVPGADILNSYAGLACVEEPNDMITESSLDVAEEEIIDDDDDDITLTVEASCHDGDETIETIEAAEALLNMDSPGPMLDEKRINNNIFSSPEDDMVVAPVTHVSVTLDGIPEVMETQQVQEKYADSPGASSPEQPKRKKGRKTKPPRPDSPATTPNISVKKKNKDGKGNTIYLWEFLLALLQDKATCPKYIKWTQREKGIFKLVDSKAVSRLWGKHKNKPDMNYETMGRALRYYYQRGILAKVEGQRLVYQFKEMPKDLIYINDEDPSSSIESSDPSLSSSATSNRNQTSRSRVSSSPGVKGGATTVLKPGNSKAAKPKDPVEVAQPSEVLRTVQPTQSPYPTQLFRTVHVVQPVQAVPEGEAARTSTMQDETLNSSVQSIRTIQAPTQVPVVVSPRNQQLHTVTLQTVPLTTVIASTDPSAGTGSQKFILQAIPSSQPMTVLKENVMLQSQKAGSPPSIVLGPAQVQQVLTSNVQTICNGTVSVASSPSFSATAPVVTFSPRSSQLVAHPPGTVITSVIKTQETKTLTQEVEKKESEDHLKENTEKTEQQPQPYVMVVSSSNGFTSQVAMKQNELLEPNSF
HSF1, sequence (Q00613 whole entry): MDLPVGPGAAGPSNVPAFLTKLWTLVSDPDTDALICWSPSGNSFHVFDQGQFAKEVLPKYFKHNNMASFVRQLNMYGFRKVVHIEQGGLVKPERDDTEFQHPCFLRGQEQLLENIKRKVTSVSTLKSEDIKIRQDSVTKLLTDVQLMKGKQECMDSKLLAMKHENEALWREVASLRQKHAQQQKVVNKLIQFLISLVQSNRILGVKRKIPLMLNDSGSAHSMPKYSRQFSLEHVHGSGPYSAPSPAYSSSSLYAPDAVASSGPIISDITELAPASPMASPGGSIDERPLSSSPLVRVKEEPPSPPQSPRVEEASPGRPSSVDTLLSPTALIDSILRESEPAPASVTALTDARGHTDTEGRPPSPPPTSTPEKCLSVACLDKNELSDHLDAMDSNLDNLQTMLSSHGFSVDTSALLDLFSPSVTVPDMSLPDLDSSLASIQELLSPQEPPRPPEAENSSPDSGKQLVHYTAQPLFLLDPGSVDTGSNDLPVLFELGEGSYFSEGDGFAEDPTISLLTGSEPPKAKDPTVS
CRX, sequence (O43186 whole entry): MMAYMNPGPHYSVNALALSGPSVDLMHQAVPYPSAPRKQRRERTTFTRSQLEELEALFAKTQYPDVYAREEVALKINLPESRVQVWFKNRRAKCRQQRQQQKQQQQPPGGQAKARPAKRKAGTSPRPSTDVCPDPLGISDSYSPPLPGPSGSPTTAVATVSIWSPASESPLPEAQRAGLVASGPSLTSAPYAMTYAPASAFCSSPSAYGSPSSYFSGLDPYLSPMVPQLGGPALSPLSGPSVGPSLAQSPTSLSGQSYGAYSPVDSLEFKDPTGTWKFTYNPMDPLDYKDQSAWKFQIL
SPIB, sequence (Q01892 whole entry): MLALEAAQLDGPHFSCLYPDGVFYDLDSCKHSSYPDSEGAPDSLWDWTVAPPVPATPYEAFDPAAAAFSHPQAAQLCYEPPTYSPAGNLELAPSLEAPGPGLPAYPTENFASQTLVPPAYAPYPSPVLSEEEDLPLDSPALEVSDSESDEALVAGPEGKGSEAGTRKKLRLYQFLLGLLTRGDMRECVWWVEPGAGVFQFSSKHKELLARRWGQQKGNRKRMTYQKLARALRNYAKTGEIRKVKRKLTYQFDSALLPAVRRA
ETV5, sequence (P41161 whole entry): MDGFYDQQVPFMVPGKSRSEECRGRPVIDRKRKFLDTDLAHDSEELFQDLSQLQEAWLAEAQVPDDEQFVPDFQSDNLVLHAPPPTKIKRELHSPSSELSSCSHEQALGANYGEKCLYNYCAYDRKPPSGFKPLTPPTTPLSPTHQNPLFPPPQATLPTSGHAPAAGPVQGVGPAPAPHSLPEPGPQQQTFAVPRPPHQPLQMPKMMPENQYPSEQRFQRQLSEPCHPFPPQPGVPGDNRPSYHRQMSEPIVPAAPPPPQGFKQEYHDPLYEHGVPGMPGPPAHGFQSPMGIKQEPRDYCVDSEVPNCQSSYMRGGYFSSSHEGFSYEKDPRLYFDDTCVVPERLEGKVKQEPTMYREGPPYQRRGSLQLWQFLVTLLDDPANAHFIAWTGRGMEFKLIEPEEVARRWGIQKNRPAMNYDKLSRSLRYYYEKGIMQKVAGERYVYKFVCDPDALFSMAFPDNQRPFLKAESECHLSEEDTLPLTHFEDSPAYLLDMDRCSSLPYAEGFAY

In the case of CGCCTC, the binding signal is 1.47 fold enrichment (6-mer frequency, TF over GST control) in the experiment with FLI1; 1.49 fold enrichment (6-mer frequency, TF over GST control) in the experiment with ELK1; 1.41 fold enrichment (6-mer frequency, TF over GST control) in the experiment with GABPA; 1.39 fold enrichment (6-mer frequency, TF over GST control) with ERG; 1.49 fold enrichment (6-mer frequency, TF over GST control) in the experiment with ELF1; 1.4 fold enrichment (6-mer frequency, TF over GST control) in the experiment with EHF. For the same sequence, the binding signal with SPI1 is 1.27 fold enrichment (6-mer frequency, TF over GST control); in the experiment with SPIB, 1.51 fold enrichment (6-mer frequency, TF over GST control); with ELK3, 1.46 fold enrichment (6-mer frequency, TF over GST control); in the experiment with FEV it was 1.45 fold enrichment (6-mer frequency, TF over GST control); with ETV5, 1.4 fold enrichment (6-mer frequency, TF over GST control); with HSF1 it was 1.1 fold enrichment (6-mer frequency, TF over GST control). The binding signal with SPIC was 1.33 fold enrichment (6-mer frequency, TF over GST control); with ELF4, 1.39 fold enrichment (6-mer frequency, TF over GST control); with ELK4, 1.14 fold enrichment (6-mer frequency, TF over GST control); with ETV2 it was 1.51 fold enrichment (6-mer frequency, TF over GST control); with ELF3, 1.49 fold enrichment (6-mer frequency, TF over GST control); in the experiment with CRX it was 1.05 fold enrichment (6-mer frequency, TF over GST control). For the same sequence, the binding signal in the experiment with ETV1 was 1.42 fold enrichment (6-mer frequency, TF over GST control).
